Data on 13 molecules can be found in PubChem BioAssay (NCI).

About 83,000 compounds went through this panel and 20% of them were active in at least one assay; those are over-represented in the sample as a whole.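 Negative percent growth values reflect cell death: -40 means 40% of the cells present at the start died, and -100 means all died.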 A number with no mark means an inactive call. Calls of active or inactive are those of the source. Rule for the calls: active = growth percent below 10; inactive = the rest.

Holding throughout (experiment): NCI-60 one-dose screen, 48 h (100 = growth as untreated, 0 = no growth, -100 = all killed)
For one experiment, the system named is DU-145 prostate. To be noted: 10 µM unless noted.
A further experiment concerns K-562 leukemia. To be noted: 10 µM unless noted.
For a further experiment, the system named is MALME-3M melanoma. The settings on record: 10 µM unless noted.
For a further experiment, the system named is MDA-MB-231 breast. To be noted: 10 µM unless noted.
The subject of the next experiment is RXF 393 renal. The settings on record: 10 µM unless noted.
The next experiment relates to SF-268 CNS. The settings on record: 10 µM unless noted.
The next experiment concerns SF-295 CNS. The settings on record: 10 µM unless noted.
For the next experiment, the system named is SF-539 CNS. The settings on record: 10 µM unless noted.
Another experiment concerns UACC-257 melanoma. To be noted: 10 µM.
The test system of the next experiment is M14 melanoma. The settings on record: 10 µM unless noted.

For the molecule `Cc1ccc(Cn2c(-c3nonc3N)nc3ccccc32)cc1`, the growth with DU-145 prostate was 100%; with K-562 leukemia it was 12.9%; in the experiment on MALME-3M melanoma it was 81.6%; with MDA-MB-231 breast, 83.5%; with RXF 393 renal, 82.1%; in the experiment on SF-268 CNS, 81.5%. In addition, the growth in the experiment with SF-295 CNS is 82.3%; with SF-539 CNS it was 80.4%; with UACC-257 melanoma, 89.6%; in the experiment on M14 melanoma, 66.4%.
With `O=C(O)Cc1ccc2c(c1)Cc1cccnc1O2`, the growth in the experiment with DU-145 prostate was 107%; with K-562 leukemia, 114%; in the experiment on MALME-3M melanoma, 98.5%; with MDA-MB-231 breast it was 111%; in the experiment on RXF 393 renal, 91.2%; in the experiment with SF-268 CNS it was 103%. The growth was 108% in the experiment on SF-295 CNS, 99.7% in the experiment with SF-539 CNS, 106% in the experiment on UACC-257 melanoma and 103% with M14 melanoma.
As for `O=C(CCCn1c2c(sc3ccccc32)c(=O)n2nnc(-c3ccccc3)c12)NCCc1cnc[nH]1`, the growth in the experiment with DU-145 prostate is -100% (active); in the experiment on K-562 leukemia, 78.7%; with MALME-3M melanoma, -76.1% (active); with MDA-MB-231 breast it was -47.2% (active); in the experiment on RXF 393 renal it was -66.9% (active); in the experiment with SF-268 CNS, -48.9% (active). Also, the growth was -42.6% (active) with SF-295 CNS, -97.3% (active) in the experiment on SF-539 CNS, -7.05% (active) in the experiment on UACC-257 melanoma and -80.6% (active) in the experiment on M14 melanoma.
In the case of `COc1cc(/C=C\c2cc(OC)c(OC)c(OC)c2)cc(N/C=C\C(=O)c2c[nH]c3ccccc23)c1OC`, the growth is 41.7% in the experiment with DU-145 prostate; -9.37% (active) in the experiment on K-562 leukemia; -58.2% (active) in the experiment with MALME-3M melanoma; -12% (active) in the experiment with MDA-MB-231 breast; -35.3% (active) with RXF 393 renal; 72% in the experiment with SF-268 CNS. The growth with SF-295 CNS is 55.8%; in the experiment with SF-539 CNS it was -95.2% (active); in the experiment on UACC-257 melanoma, 33.4%; with M14 melanoma, 52.9%.
For `O=C(c1ccncc1)N1N=C(c2ccc(Cl)cc2)CC1c1c[nH]c2ccccc12` (stereo not given), the growth in the experiment on DU-145 prostate is 102%; in the experiment with K-562 leukemia, 88.3%; in the experiment with MALME-3M melanoma, 96.7%; in the experiment on MDA-MB-231 breast, 71.3%; in the experiment with RXF 393 renal it was 112%; in the experiment with SF-268 CNS, 94.2%. Besides, the growth is 97% in the experiment with SF-295 CNS, 97% in the experiment with SF-539 CNS, 95.9% with UACC-257 melanoma and 95.3% with M14 melanoma.
For `Cc1ccc(S(=O)(=O)NCCCNc2nccc(-c3c(-c4ccccc4)nc4sccn34)n2)cc1`, the growth with DU-145 prostate was 26.2%; with K-562 leukemia, 15.9%; in the experiment on MALME-3M melanoma it was 99.3%; with MDA-MB-231 breast it was 18.3%; in the experiment on RXF 393 renal it was 65%; in the experiment on SF-268 CNS it was 38.6%. For the same molecule, the growth with SF-295 CNS was 65.2%; in the experiment on SF-539 CNS it was 82.5%; in the experiment on UACC-257 melanoma, 106%; in the experiment with M14 melanoma, 30.5%.
`Cc1cccc(NC(=O)c2sc3nc4c(cc3c2N)CCCC4)c1`: the growth in the experiment on DU-145 prostate was 45.6%; with K-562 leukemia, 17.8%; in the experiment with MALME-3M melanoma, 24.9%; with MDA-MB-231 breast, 60.9%; with RXF 393 renal, 63.8%; in the experiment on SF-268 CNS, 51.5%. For the same molecule, the growth with SF-295 CNS is 54.5%; in the experiment on SF-539 CNS, 48.5%; in the experiment with UACC-257 melanoma it was 46.3%; in the experiment on M14 melanoma, 30.3%.
In the case of `CCOC(=O)[C@H](CSSc1ncnc2cc[nH]c12)NC(=O)[C@@H](C)c1ccc2cc(OC)ccc2c1`, the growth was 33.4% with DU-145 prostate; 13.5% in the experiment on K-562 leukemia; 56.2% in the experiment with MALME-3M melanoma; 28.2% in the experiment on MDA-MB-231 breast; 57.9% with RXF 393 renal; 33.1% in the experiment on SF-268 CNS. Besides, the growth with SF-295 CNS was 16.7%; with SF-539 CNS, 11.4%; in the experiment with UACC-257 melanoma, 28.2%; in the experiment with M14 melanoma it was 6.45% (active).
As for `CCCCCC(=O)OCc1ccccc1`, the growth in the experiment with DU-145 prostate was 103%; in the experiment on K-562 leukemia, 84.9%; in the experiment on MALME-3M melanoma it was 85.9%; in the experiment with MDA-MB-231 breast, 109%; in the experiment on RXF 393 renal it was 105%; with SF-268 CNS it was 97.2%. Besides, the growth in the experiment with SF-295 CNS is 99.8%; with SF-539 CNS, 98.8%; with UACC-257 melanoma, 96.8%; with M14 melanoma, 94.9%.
With `COc1cc2c(cc1OC)C1(C)N(CC2)C(=O)OC1(C)C` (stereo not given), the growth in the experiment on DU-145 prostate was 112%; with K-562 leukemia, -78.1% (active); in the experiment with MALME-3M melanoma, 122%; in the experiment on MDA-MB-231 breast it was 115%; in the experiment with RXF 393 renal it was 99%; in the experiment with SF-268 CNS, 103%. Moreover, the growth is 103% with SF-295 CNS, 106% in the experiment with SF-539 CNS, 95.6% in the experiment on UACC-257 melanoma and 101% in the experiment on M14 melanoma.
For the molecule `COc1cc(Cn2c(SCC(=O)Nc3ccc(Cl)cc3)nc3ccccc3c2=O)cc(OC)c1OC`, the growth is 66.5% in the experiment on DU-145 prostate; 45.7% in the experiment with K-562 leukemia; 9.48% (active) in the experiment with MALME-3M melanoma; 49.3% in the experiment on MDA-MB-231 breast; 19.1% with RXF 393 renal; 46.5% in the experiment with SF-268 CNS. Further, the growth in the experiment on SF-295 CNS was 62.2%; with SF-539 CNS, -14% (active); in the experiment with UACC-257 melanoma, 73.8%; with M14 melanoma it was 74.9%.
For the molecule `CCNC(=O)CCCCC(=O)c1c(C)[nH]c(/C=C2\N=C(c3ccc[nH]3)C=C2OC)c1C`, the growth in the experiment on DU-145 prostate is 2.48% (active); with K-562 leukemia, 51.5%; in the experiment on MALME-3M melanoma, 51.6%; in the experiment with MDA-MB-231 breast it was 0.721% (active); in the experiment on RXF 393 renal, -48% (active); with SF-268 CNS it was 27.2%. In addition, the growth in the experiment with SF-295 CNS is -22.1% (active); with SF-539 CNS, 54.8%; in the experiment with UACC-257 melanoma, 54.6%; in the experiment with M14 melanoma it was 5.27% (active).
Turning to `COc1ccc(C(=O)/C=C/c2ccc(/C=C/c3cc(OC)c(OC)c(OC)c3)cc2)cc1`, the growth in the experiment on DU-145 prostate is 68.4%; in the experiment on K-562 leukemia it was 14.4%; with MALME-3M melanoma, 66.8%; in the experiment on MDA-MB-231 breast it was 76.8%; in the experiment on RXF 393 renal, 71.3%; in the experiment on SF-268 CNS, 66.2%. Moreover, the growth in the experiment with SF-295 CNS is 57.9%; in the experiment on SF-539 CNS it was 86.3%; with UACC-257 melanoma, 72.5%; with M14 melanoma, 67%.
